# Screens (PubChem BioAssay)
# Shn3 3UTR inh: Schnurri-3 reporter inhibition in Clone20 osteoblasts; Clone20 osteoblast Shn3 3'UTR firefly luciferase, 24 h; inhibition, % at 12.5 µM; 0.52% of 360,000 active;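 active means mean inhibition of at least 75% with every replicate also reaching 75%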;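 further: 0% = median of neutral control wells and 100% = pilot-screen positive control compound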
# Peg3 promoter: reduces Peg3 promoter-driven luciferase expression in HeLa; inhibition, % at 20 µM; HeLa PEG-Prom luciferase reporter, luminescence, overnight; 1.7% of 360,000 active; AID 588405;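 active means inhibition of at least 50% at 20 µM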
# TRPM1 prom inh: reduces MITF-dependent TRPM1 promoter luciferase signal; SK-MEL-5 TRPM1 promoter luciferase, 24 h; inhibition, % at 12.5 µM; 0.83% of 330,000 active; AID 488899;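 active means mean inhibition across replicates of 60% or more, whatever share of single replicates reaches that level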
# HIF-2a inh: HIF-2a inhibition | 0.72% of 360,000 active | AID 624352 | inhibition, % at 18.8 µM | 786-0 RCC cells HIF-2a reporter, luciferase luminescence, overnight;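 active means inhibition of the luminescence signal of 40% or more relative to plate controls, in a single-dose primary screen at 18.75 µM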
# CF NFkB block: blocks PAF-induced NF-kB reporter in cystic fibrosis cells | 0.86% of 360,000 active | inhibition, % at 5 µM | AID 588850 | KKLEB NF-kB-GFP reporter, GFP fluorescence overnight;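 active means at least 50% inhibition at 5 µM, scaled per plate between neutral and stimulator controls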;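 further: PAF is a Pseudomonas aeruginosa culture filtrate used as stimulus; plate controls were PAF-stimulated DMSO wells for no effect and unstimulated DMSO wells for full effect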
# KKLEB cytotox: reduces viability of KKLEB cystic fibrosis airway cells; KKLEB CF airway cells viability, ATPlite luminescence, overnight; hits give low values; cells stimulated with P. aeruginosa culture filtrate; activity change (cytotoxicity), % at 5 µM; 0.36% of 360,000 active; AID 602141;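 active means corrected activity change at or below -50% at 5 µM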
# * hit, by the source's call; ? = inconclusive; . = not tested or not shown. An excerpt weighted towards active compounds, which were near 2.8% of everything screened.
SMILES,Shn3 3UTR inh,Peg3 promoter,TRPM1 prom inh,HIF-2a inh,CF NFkB block,KKLEB cytotox
CC(C)NC1(C(N)=O)CCNCC1,86.9*,2.7,-1.9,-4.5,4.7,-3.0
O=C(NCc1ccccc1)N[C@@H](Cc1ccccc1)C(=O)O,23.0,-6.2,11.5,2.8,4.1,-1.1
COc1ccc2sc(-c3ccccc3OC)c(-c3ccc(SC)cc3)c2c1,.,.,.,-10.8,.,.
CC(C)[C@H](N)C(=O)NC[C@H]1CC[C@H](C(=O)N[C@@H](Cc2ccccc2)C(=O)O)CC1,-6.3,-0.3,-12.8,9.7,-0.4,4.3
Cc1cc(C(=O)Nc2ccc(Cl)cc2)c(C)n1-c1ccccc1,.,86.9*,.,72.8*,-14.9,-68.0*
CCOC(=O)c1ccc2ncc(C(=O)OCC)c(NCCN3CCOCC3)c2c1,-2.2,10.3,-7.1,14.4,-10.0,1.1
CCN(CC)C(=S)SCC(=O)c1ccccc1,-47.3,-230.4,-31.2,-180.6,0.9,10.9
COc1cccc(CNCCc2c[nH]c3ccccc23)c1OCc1ccccc1,?,104.7*,94.2*,-8.2,10.4,-14.1
O=C(CN(C(=O)c1csnn1)c1ccc(Br)cc1)NC1CCCCC1,9.3,-26.3,-1.8,-29.7,1.5,-2.4
CC(=O)N1c2ccc(S(=O)(=O)N(C)CC(=O)NC(C)c3ccccc3)cc2CC1C (configuration not stated),-6.8,2.9,3.0,8.5,0.1,-1.5
CC(=O)N(c1ccccc1Cl)S(=O)(=O)c1ccc(Cl)cc1,0.0,13.9,-5.1,14.1,26.5,-6.7
Cc1c(C(=O)Nc2ccc(F)cc2)oc2ccc(S(=O)(=O)N3CCC4(CC3)OCCO4)cc12,41.0,55.4*,20.3,12.1,-39.0,9.7
CCOC(=O)/C=C/S(=O)(=O)c1ccc(NC(C)=O)cc1,96.5*,102.5*,92.2*,38.7,90.4*,-37.8
CC1Sc2ccc(S(=O)(=O)N3CCC(C(=O)Nc4cccc(Cl)c4)CC3)cc2NC1=O (configuration not stated),89.8*,10.0,8.5,-12.2,6.9,14.2
CN(CC(=O)Nc1ccccc1Cl)C(=O)COC(=O)c1ccc(S(=O)(=O)C(F)F)cc1,-2.8,-3.8,-7.8,9.6,14.1,-15.9
O=C(Nc1c(-c2ccccc2)[nH][nH]c1=O)c1ccc(Br)cc1,0.6,-6.5,.,9.1,1.6,-14.5
Cc1ccc(-c2nc3ccccc3c(=O)o2)cc1,-21.5,-139.9,-23.3,-203.8,1.1,8.0
Nc1nonc1-n1nnc(C(=O)N/N=C/c2cc(Cl)ccc2O)c1CN1CCCCCC1,66.2,53.7*,26.8,17.9,5.4,-15.4
COc1ccc2cc1Oc1ccc(cc1)C[C@H]1c3c(cc4c(c3Oc3cc5c(cc3OC)CCN(C)[C@@H]5C2)OCO4)CCN1C,-30.0,86.9*,62.7*,8.2,9.1,-22.1
O=C(c1ccc2c(c1)C(=O)N(CCCO)C2=O)c1ccc2c(c1)C(=O)N(CCCO)C2=O,15.2,10.1,2.3,6.0,6.4,5.2
OC(COc1ccccc1)CN1CCN(CC(O)COc2ccccc2)CC1 (configuration not stated),-8.5,13.2,2.1,0.7,16.1,-5.3
Oc1ccccc1-n1c(-c2ccccc2)ccc1-c1ccccc1,7.5,57.4*,5.1,-69.8,37.5,-37.2
CN(C)CCNc1nc2sc3c(c2c(=O)n1CCc1ccccc1)CCCCC3,-21.3,107.6*,89.8*,-83.6,15.0,-19.2
CN(C)S(=O)(=O)c1cccc(NC(=O)c2cccc(S(=O)(=O)N3CCc4ccccc43)c2)c1,91.7*,37.6,.,21.9,19.5,-5.5
CC(O)(c1ccc(F)c(F)c1)c1nc(-c2ccc(Cl)cc2)cs1 (configuration not stated),6.7,76.1*,.,2.2,-14.2,7.8
Cc1ccc(-c2cnc(C(O)c3ccc(Cl)c(Cl)c3)[nH]2)cc1 (configuration not stated),8.6,12.2,.,-2.7,3.2,-7.9
CN(c1ccccc1)S(=O)(=O)c1cccc(NC(=O)CCNC(=O)c2ccco2)c1,8.3,15.5,.,20.5,-15.9,5.1
Cc1ccc(C2/C(=C(\O)c3ccc4c(c3)OCCO4)C(=O)C(=O)N2CC2CCCO2)cc1 (configuration not stated),-12.6,0.6,12.8,-18.7,6.6,4.6
